Source: PubChem BioAssay (EPA / NIEHS)
“And” between values parts separate entries of the source, which are not always exact repeats. Equal values may be shown once. The source holds several records for some structures; these can differ, active in one and inactive in another. The source made the active and inactive calls. Rule for the calls: active = hit-call score of the fitted dose curve at least 0.9, where 1 is the maximum; inactive = score below 0.9.

These compounds were tested on Interferon-gamma inducible Protein 10 (IP10), CXCL10 (gene 3627) (assay: BSK_BE3C_IP10: BioMAP Diversity Plus: BE3C Assay for Interferon-gamma inducible Protein 10 (IP10) Biomarker Activity (AID 2283034)). Settings: primary human bronchial epithelial cells; actives raise or lower the signal.
How it was run: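 IP-10 quantified by ELISA serves as the endpoint. Cells: primary human bronchial epithelium, read 24 h after compound addition. Activity is derived by bidirectional fitting with DMSO as negative control.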

SMILES | outcome | AC50
O=P(O)(O)CCC(F)(F)C(F)(F)C(F)(F)C(F)(F)C(F)(F)C(F)(F)C(F)(F)C(F)(F)F | inactive | 
CCC(C)c1ccccc1O (stereo not drawn) | inactive | 
O=C(O)C(F)(F)OC(F)(F)C(F)(F)OC(F)(F)C(F)(F)OC(F)(F)C(F)(F)C(F)(F)C(F)(F)F |  | 4.85 µM (active) and 4.88 µM (active)
CCCCCCCCCCCCCCC | inactive | 
O=C1NS(=O)(=O)c2ccccc21 | inactive | 
C[C@]12CC[C@@H]3c4ccc(O)cc4CC[C@H]3[C@@H]1C[C@@H](O)[C@@H]2O | inactive | 
CCOC(=O)CN[C@@H](C(=O)N1CC[C@H]1C(=O)NCc1ccc(/C(N)=N/O)cc1)C1CCCCC1 | inactive | 
CCCCC(CC)C(=O)OCCOCCOCCOCCOC(=O)C(CC)CCCC (stereo not drawn) | inactive | 
Cc1cccc2c1ccc1ccccc12 | inactive | 
CC(C)(C)c1ccc(O)c(O)c1 | inactive | 
CN(C)c1ccc(C(=C2C=CC(=[N+](C)C)C=C2)c2ccccc2)cc1 |  | 0.202 µM (active)
O=P(O)(O)CCC(F)(F)C(F)(F)C(F)(F)C(F)(F)C(F)(F)C(F)(F)F | inactive | 3.21 µM (active)
O=S(=O)(O)C(F)(F)C(F)(F)C(F)(F)C(F)(F)C(F)(F)C(F)(F)C(F)(F)C(F)(F)C(F)(F)C(F)(F)F |  | 13.3 µM (active) and 12 µM (active)
O=C(NO)c1ccccc1 | inactive | 
CC[N+](CC)(CC)Cc1ccccc1 | inactive | 
O=C(c1ccccc1)c1ccccc1 | inactive | 
OCC(F)(F)C(F)(F)C(F)(F)C(F)(F)C(F)(F)C(F)(F)C(F)(F)C(F)(F)C(F)(F)C(F)(F)C(F)(F)F | inactive | 0.218 µM (active)
O=C1OC2(c3ccccc31)c1cc(I)c(O)c(I)c1Oc1c2cc(I)c(O)c1I |  | 13.6 µM (active)

SMILES | outcome | AC50
Cc1[nH]nc2c1N=C(c1ccccc1Cl)c1cc([N+](=O)[O-])ccc1N2 |  | 12.2 µM (active)
O=C(NCc1ncc(C(F)(F)F)cc1Cl)c1c(Cl)cccc1Cl | inactive | 
N=C(N)c1ccc(OCCCCCOc2ccc(C(=N)N)cc2)cc1 |  | 24.1 µM (active)
C=CC(C)(CCC=C(C)C)OC(C)=O (stereo not drawn) |  | 26.6 µM (active)
CCCCCCCCCCCCCCCCCC[N+](C)(C)Cc1ccccc1 |  | 4.27 µM (active)
O=C(O)CCC(F)(F)C(F)(F)C(F)(F)C(F)(F)C(F)(F)C(F)(F)F | inactive | 
Oc1ccc(Cc2ccccc2O)cc1 | inactive | 
CCCCC=O | inactive | 
CN(CCO)S(=O)(=O)C(F)(F)C(F)(F)C(F)(F)C(F)(F)C(F)(F)C(F)(F)C(F)(F)C(F)(F)F | inactive | 
COCN(COC)c1nc(N(COC)COC)nc(N(COC)COC)n1 | inactive | 
O=C1c2ccc(O)c(O)c2C(=O)c2c(O)ccc(O)c21 | inactive | 
OCCN1CN(CCO)CN(CCO)C1 | inactive | 
CCCCc1oc2ccccc2c1C(=O)c1cc(I)c(OCCN(CC)CC)c(I)c1 |  | 12 µM (active)
O=C(O)CCC(F)(F)C(F)(F)C(F)(F)C(F)(F)C(F)(F)F | inactive | 
CN(Cc1cnc2nc(N)nc(N)c2n1)c1ccc(C(=O)N[C@@H](CCC(=O)O)C(=O)O)cc1 | inactive | 
O=C(CC(=O)C(F)(F)C(F)(F)C(F)(F)F)c1cccs1 |  | 19.5 µM (active) and 18.9 µM (active)
CS(=O)(=O)c1ccc([C@@H](CC2CCCC2)C(=O)Nc2cnccn2)cc1Cl |  | 31 µM (active)
CC1=NN(c2ccccc2)C(=O)C1 | inactive | 
